The source of these data is PubChem BioAssay (NCATS).

Test [1] has as its target Cytochrome P450 3A4 (Homo sapiens) (UniProt P08684). The test can be described thus: qHTS Assay for Activators of Cytochrome P450 3A4 (AID 885). Also: nearly all actives have a fitted effect of over 65% in size. The procedure, abridged:
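Activators are scored by enhanced luminescence from CYP3A4 conversion of luciferin-PPXE (25uM, equal to KM) to luciferin, after 60 min at RT with an NADPH-regenerating system.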
(In general: In qHTS, concentration-response curves come from the screen itself.)

In test [2] the target is Bile acid receptor (Homo sapiens) (UniProt Q96RI1). The test can be described thus: qHTS assay for small molecule antagonists of farnesoid X receptor signaling (AID 588526; calls by dose curve; also: % is scaled to controls: 0 for no effect and ±100 for the full control effect). A digest of the protocol: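 Beta-lactamase reporter antagonist mode: HEK293T FXR-UAS-bla cells, titrated compound, CDCA stimulation, 16 h 37 C, CCF4 dye 2 h RT. Data normalized to CDCA 50 uM and DMSO; Hill-fit IC50.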
Chain of Bile acid receptor (Homo sapiens) (Q96RI1 whole entry, looked up): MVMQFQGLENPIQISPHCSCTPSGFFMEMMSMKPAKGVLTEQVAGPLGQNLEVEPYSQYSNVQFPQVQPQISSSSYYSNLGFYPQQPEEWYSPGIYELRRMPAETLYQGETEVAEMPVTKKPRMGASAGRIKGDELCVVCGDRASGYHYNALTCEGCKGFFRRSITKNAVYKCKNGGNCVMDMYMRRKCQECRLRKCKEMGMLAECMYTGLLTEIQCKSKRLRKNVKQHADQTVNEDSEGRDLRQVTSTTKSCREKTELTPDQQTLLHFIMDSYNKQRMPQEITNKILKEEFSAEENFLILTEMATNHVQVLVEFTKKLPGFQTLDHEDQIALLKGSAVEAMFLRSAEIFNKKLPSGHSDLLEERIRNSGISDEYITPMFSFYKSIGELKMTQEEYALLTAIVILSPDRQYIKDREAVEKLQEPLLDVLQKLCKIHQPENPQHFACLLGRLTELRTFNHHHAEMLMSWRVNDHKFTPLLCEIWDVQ

Test [3] in a line: qHTS assay to identify small molecules that stimulate interleukin-8 (IL-8) secretion (AID 651758; active = well fitted activation curve with a large enough effect in the signal ratio; the % refers to the signal ratio; also: 0% is about no effect). The procedure, abridged: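 Secreted IL-8 measured homogeneously by TR-FRET (two labelled anti-IL-8 antibodies, 1-3 h at room temperature) after a 16 h, 37 C compound treatment of THP-1 cells at 2000 cells/well.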
Test [4] concerns the target Androgen receptor (Homo sapiens) (UniProt P10275). The test can be described thus: qHTS assay for small molecule agonists of androgen receptor signaling (AID 588515; active = well fitted curve in the direction sought with a large enough effect in the signal ratio, with a control signal flat; the % refers to the signal ratio; also: % is scaled to controls: 0 for no effect and ±100 for the full control effect). The following applies: AR-UAS-bla HEK293, beta-lactamase ratio, agonist 16 h; hits give high values. The procedure, abridged:
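Stimulation of an AR-responsive β-lactamase reporter in GripTite HEK293 cells was measured after 16 h compound exposure at 37 °C, via CCF4 fluorescence after 2 h RT. EC50 from Hill fits, normalized to R1881 at 30 nM.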

The target of test [5] is Estrogen receptor (Homo sapiens) (UniProt P03372). The test can be described thus: qHTS assay for small molecule agonists of estrogen receptor alpha signaling (AID 588514; calls by dose curve;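 also: 0% = vehicle only and 100% = reference agonist; nearly all actives have a fitted effect of over 70% in size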). A digest of the protocol: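 EC50 and efficacy came from Hill fits of beta-lactamase reporter signal (CCF4 dye, 2 h at room temperature) scaled between DMSO and 20 nM 17-beta-estradiol. Agonist mode: HEK293 ER-alpha-UAS-bla cells in charcoal/dextran-stripped serum medium, 18 h compound exposure at 37 C.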
Chain of Estrogen receptor (Homo sapiens) (P03372 whole entry, looked up): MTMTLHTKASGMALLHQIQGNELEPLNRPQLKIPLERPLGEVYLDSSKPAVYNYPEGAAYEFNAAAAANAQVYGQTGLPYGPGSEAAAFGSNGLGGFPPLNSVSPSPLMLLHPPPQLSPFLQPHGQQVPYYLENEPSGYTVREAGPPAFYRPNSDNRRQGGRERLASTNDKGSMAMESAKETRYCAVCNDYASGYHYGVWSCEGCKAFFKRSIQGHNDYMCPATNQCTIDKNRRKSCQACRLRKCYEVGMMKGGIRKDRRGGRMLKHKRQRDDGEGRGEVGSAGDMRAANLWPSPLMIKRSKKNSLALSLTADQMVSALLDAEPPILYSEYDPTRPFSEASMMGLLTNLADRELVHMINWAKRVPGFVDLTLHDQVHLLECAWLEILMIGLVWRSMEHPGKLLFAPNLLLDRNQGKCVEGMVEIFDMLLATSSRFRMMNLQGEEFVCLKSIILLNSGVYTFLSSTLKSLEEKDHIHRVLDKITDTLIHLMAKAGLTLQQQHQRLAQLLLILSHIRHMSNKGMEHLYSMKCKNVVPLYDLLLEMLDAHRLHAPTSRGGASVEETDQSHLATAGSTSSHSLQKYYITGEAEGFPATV

Test [6] has as its target Androgen receptor (Homo sapiens) (UniProt P10275). In words: qHTS assay for small molecule antagonists of androgen receptor signaling (AID 588516; active = well fitted curve in the direction sought with a large enough effect in the signal ratio, with a control signal flat, not every such curve was filed as active; the % refers to the signal ratio; also: % is scaled to controls: 0 for no effect and ±100 for the full control effect). The procedure, abridged:
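Antagonist-mode qHTS: inhibition of R1881 (10 nM)-driven beta-lactamase expression in GripTite HEK 293 cells is measured after 16 h; values are Hill-derived IC50s normalized between R1881 and DMSO wells.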

Test [7] can be described thus: qHTS Assay for Inhibitors of Fructose-1,6-bisphosphate Aldolase from Giardia Lamblia: Giardia lamblia growth inhibition (AID 2785). Also: % is scaled to controls: 0 for no effect and ±100 for the full control effect; nearly all actives have a fitted effect of over 70% in size. The procedure, abridged: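 Whole-parasite growth test: Giardia WB trophozoites in TYI-S-33 (pH 7.0), 100 per well, incubated 48 h at 37C with compound. ATP content was read by ATPlite luminescence.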
The nature of test [8]: qHTS Assay for Inhibitors of Fructose-1,6-bisphosphate Aldolase from Giardia Lamblia: Mammalian cellular toxicity (AID 2786).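 Also: compound exposure lasted 48 h before reading; % is scaled to controls: 0 for no effect and ±100 for the full control effect; nearly all actives have a fitted effect of over 60% in size.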 The procedure, abridged: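 Mammalian cytotoxicity surrogate: Chinese hamster ovary cells exposed to compound for 48 h at 37 °C. Cellular ATP then measured with ATPlite reagent, 20 min incubation.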
Test [9] addresses Fructose-bisphosphate aldolase (Giardia intestinalis (strain ATCC 50803 / WB clone C6)) (UniProt A8B2U2). In words: qHTS Assay for Inhibitors of Fructose-1,6-bisphosphate Aldolase from Giardia Lamblia: Primary screen confirmation (AID 2787).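 Also: aldolase product measured through coupled diaphorase step turning resazurin into fluorescent resorufin; series mostly up to about 58 µM; % is scaled to controls: 0 for no effect and ±100 for the full control effect; nearly all actives have a fitted effect of over 45% in size.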 A digest of the protocol: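 FBPA (40 nM in enzyme reagent, with 30 uM ZnCl2) was preincubated 10 min at RT with compound up to 57.5 uM final. Substrate plus coupled detection system was then added, and fluorescence (525/598 nm) was read after 20 min at RT.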

Test [10] has as its target Fructose-bisphosphate aldolase A (Oryctolagus cuniculus) (UniProt P00883). The test can be described thus: qHTS Assay for Inhibitors of Fructose-1,6-bisphosphate Aldolase from Giardia Lamblia: Rabbit FBPA Selectivity (AID 2794). Also: % is scaled to controls: 0 for no effect and ±100 for the full control effect; nearly all actives have a fitted effect of over 60% in size. A digest of the protocol: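 AmpLite Red readout, ex/em 525/598 nm. Rabbit FBPA, GAP-linked coupling enzymes; 10 min cpd preincubation, then 20 min after substrate, both RT. Concentration-response up to 57.5 uM final.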

A short description of test [11]: qHTS Assay for Inhibitors of Fructose-1,6-bisphosphate Aldolase from Giardia Lamblia: Coupling assay counterscreen confirmation (AID 2795). Also: % is scaled to controls: 0 for no effect and ±100 for the full control effect; nearly all actives have a fitted effect of over 55% in size. A digest of the protocol: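 GAPDH-coupled counterassay lacking aldolase; compound range up to 57.5 uM final; 10 + 20 min RT incubations; AmpLite Red fluorescence, 525/598 nm.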
The target of test [12] is Ferritin light chain (Equus caballus) (UniProt P02791). The test can be described thus: qHTS Validation Assay for Identification of Novel General Anesthetics (AID 2323). Also: series mostly up to about 77 µM; % is scaled to controls: 0 for no effect and ±100 for the full control effect. The procedure, abridged:
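Apoferritin from horse spleen (10 uM) was mixed with 1-aminoanthracene at 50% saturation in PBS, then compounds were added. After 10 min at room temperature, fluorescence was read (ex 380 nm, em 535 nm) and normalized to free-probe and complex controls.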

Test [13] can be described thus: Validation screen for inhibitors of Lassa infection (AID 463096; calls by dose curve; also: % is scaled to controls: 0 for no effect and ±100 for the full control effect).
In test [14] the test system is HIV-1 nucleocapsid protein NCp7 (binding to TG oligonucleotide). In words: HIV Nucleocapsid (AID 346; call rule not given here;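 also: potency is read from the fitted curve at half-maximal effect; potency is for inhibitors that block NC binding and lower polarization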). The following applies: HIV-1 NC / fluorescein-TGTGTGTG probe, fluorescence polarization. A digest of the protocol: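 NCp7 100 nM + fluorescein TG4xF 10 nM; Hepes pH 7.5/250mM NaCl/1uM ZnCl2/0.004% PEG 20000; 1 hr RT; FP, 45 s exposure; oligo-only wells as negative control.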
(Fluorescence polarisation rises when a labelled molecule tumbles more slowly, as on binding a larger partner.)

Where “and” joins values, the source holds several entries; their conditions need not be identical. Equal entries are not always repeated. Unmarked numbers belong to inactive results. Inconclusive results are not listed. The list shows a part of the results. Calls of active or inactive are those of the source. Unless noted, calls follow the shape of the dose curve; as a rule, active = well fitted curve in the direction sought with a large enough effect; inconclusive = small, poorly fitted or top-dose-only effect, or another doubt; inactive = no such curve, though single readings can be large; an effect the other way counts as inactive or inconclusive. Bounds are passed on as bounds.

Chain of Cytochrome P450 3A4 (Homo sapiens) (P08684 whole entry, looked up): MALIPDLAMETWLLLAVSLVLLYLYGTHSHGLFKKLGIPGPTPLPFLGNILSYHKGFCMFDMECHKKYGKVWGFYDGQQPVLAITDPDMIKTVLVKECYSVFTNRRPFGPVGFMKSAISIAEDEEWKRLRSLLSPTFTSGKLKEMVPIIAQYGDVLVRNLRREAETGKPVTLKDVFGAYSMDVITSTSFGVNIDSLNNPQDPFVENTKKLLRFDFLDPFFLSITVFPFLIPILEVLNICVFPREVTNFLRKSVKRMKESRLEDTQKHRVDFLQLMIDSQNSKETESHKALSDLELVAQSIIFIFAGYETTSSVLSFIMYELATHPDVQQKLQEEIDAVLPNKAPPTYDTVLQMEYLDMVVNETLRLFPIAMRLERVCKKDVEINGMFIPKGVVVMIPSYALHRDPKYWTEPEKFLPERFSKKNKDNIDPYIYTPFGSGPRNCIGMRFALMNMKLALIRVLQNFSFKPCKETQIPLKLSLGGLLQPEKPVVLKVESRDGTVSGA
Chain of Fructose-bisphosphate aldolase (Giardia intestinalis (strain ATCC 50803 / WB clone C6)) (A8B2U2 whole entry, looked up): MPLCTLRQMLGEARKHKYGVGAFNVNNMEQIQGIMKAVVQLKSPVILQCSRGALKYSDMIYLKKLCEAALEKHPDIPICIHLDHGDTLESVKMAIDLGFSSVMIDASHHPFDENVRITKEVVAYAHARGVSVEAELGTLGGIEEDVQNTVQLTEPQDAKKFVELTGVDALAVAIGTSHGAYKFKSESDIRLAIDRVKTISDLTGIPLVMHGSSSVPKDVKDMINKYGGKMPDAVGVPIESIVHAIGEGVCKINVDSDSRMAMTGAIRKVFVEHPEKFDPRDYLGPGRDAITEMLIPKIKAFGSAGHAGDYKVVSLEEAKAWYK
Chain of Androgen receptor (Homo sapiens) (P10275 whole entry, looked up): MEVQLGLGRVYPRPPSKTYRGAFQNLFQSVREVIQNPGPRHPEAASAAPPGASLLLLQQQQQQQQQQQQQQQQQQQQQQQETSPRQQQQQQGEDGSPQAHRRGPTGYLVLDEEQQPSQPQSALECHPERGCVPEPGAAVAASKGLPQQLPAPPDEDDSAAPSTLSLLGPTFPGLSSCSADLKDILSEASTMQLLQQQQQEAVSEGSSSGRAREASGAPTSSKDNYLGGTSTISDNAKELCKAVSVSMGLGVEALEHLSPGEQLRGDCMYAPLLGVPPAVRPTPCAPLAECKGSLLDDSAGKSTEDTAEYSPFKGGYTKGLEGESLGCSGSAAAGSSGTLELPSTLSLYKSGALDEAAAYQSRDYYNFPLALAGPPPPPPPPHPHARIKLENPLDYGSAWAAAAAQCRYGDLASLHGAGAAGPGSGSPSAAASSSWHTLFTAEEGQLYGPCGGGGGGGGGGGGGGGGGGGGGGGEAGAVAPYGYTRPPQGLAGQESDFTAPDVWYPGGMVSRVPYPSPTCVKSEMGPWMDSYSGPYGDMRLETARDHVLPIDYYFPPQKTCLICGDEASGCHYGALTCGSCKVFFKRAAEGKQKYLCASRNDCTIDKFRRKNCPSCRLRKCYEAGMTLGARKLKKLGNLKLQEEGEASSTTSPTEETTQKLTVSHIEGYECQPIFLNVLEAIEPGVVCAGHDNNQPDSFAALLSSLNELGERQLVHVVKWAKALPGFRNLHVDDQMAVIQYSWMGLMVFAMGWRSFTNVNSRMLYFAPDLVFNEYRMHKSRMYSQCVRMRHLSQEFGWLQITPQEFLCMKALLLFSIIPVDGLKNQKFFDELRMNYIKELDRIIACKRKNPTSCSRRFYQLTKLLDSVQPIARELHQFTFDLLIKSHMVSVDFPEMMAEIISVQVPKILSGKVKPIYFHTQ
Chain of Fructose-bisphosphate aldolase A (Oryctolagus cuniculus) (P00883 whole entry, looked up): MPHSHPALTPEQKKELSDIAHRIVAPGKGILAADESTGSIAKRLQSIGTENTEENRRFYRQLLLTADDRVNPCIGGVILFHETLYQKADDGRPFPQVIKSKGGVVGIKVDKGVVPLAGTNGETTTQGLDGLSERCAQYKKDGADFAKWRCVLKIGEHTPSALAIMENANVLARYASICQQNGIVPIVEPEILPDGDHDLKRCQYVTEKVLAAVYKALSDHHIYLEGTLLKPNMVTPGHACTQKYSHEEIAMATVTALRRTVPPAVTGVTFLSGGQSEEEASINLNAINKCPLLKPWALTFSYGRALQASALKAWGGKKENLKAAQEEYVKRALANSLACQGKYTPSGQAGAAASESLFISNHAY
Chain of Ferritin light chain (Equus caballus) (P02791 2-175 limits assumed): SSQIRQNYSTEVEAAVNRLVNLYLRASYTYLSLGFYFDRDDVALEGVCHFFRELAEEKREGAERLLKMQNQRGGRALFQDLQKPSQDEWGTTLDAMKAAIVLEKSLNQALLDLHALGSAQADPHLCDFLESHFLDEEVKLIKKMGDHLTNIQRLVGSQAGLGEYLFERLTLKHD

Take `CCOC(=O)CC(SP(=O)(OC)OC)C(=O)OCC` (stereo not given): in test [1], the Potency entry was “inactive”. Further, the result in test [2] was inactive.

Take `CC(C)[N+](=O)[O-]`: the compound was classed as inactive in [2]. Also, in [3], the Potency result is “inactive”.

Turning to `Oc1c(Cl)c(Cl)cc(Cl)c1Cl`, the activation in [4] was -20.1%.

On to `O=[N+]([O-])c1cc(Cl)c(Cl)c(Cl)c1`, for which the Potency result in test [5] is “inactive”. In addition, the compound was classed as inactive in test [2].

As to `Nc1ncc([N+](=O)[O-])s1`, in test [2], the result was inactive.

With `Cc1cc(N=Nc2ccccc2C)ccc1N`, the Potency entry in test [1] and in test [3] was “inactive” throughout. The activation in [4] is -4.45%. Further, the compound was called inactive in [6] and in test [2].

For the compound `CCCCC(CC)COC(=O)c1ccc(C(=O)OCC(CC)CCCC)c(C(=O)OCC(CC)CCCC)c1` (stereo not given), the activation in [4] was -4.73%.

On to `Clc1ccccc1`, for which the Potency entry in test [5] is “inactive”.

For `c1ccc(N=NNc2ccccc2)cc1`, the Potency result in [5] was “inactive”.

Regarding `Cc1ccc(OP(=O)(Oc2ccc(C)cc2)Oc2ccc(C)cc2)cc1`, the Potency entry in test [1] is “inactive”.

In the case of `CN(C)c1ccc(N)cc1`, the Potency result in [1] is “inactive”. In addition, in test [4], the activation is -5.02%.

As to `O=[N+]([O-])c1c(Cl)c(Cl)c(Cl)c(Cl)c1Cl`, the activation in test [4] is 15.3% and 4.1%. The result in test [6] was inactive.

For the compound `Nc1cc(Cl)ccc1O`, the Potency result in [5] is “inactive”.

For the compound `COc1ccc(CNCCc2c[nH]c3ccccc23)cc1OC`, in test [7], the activity change, negative = inhibition is 0.258% [at 10.4 µM]. The outcome in [8], in test [9], in test [10] and in test [11] was inactive.

For the compound `O=C(NC(=S)N1C[C@H]2C[C@H](C1)c1cccc(=O)n1C2)c1ccc(F)cc1`, the result in test [7], in test [8], in test [9], in [10] and in [11] was inactive.

As for `CN1C2CCC1CC(NC(=O)c1nn(C)c3ccccc13)C2` (stereo not given), the call in [12] and in test [13] was inactive.

Take `COc1ccccc1CN1CCN(C(=O)Cc2ccccc2)CC1`: the outcome in test [7], in test [8], in test [9], in [10] and in [11] was inactive.

With `O=c1cnc2cnc(Oc3cccc(Cl)c3)nc2n1Cc1ccc(F)cc1`, the Potency in [14] is above 20 µM.
